Results published in the supplement of paper PMC4466140.

Tests used:
Test in all cases: SPOT peptide array binding signal intensity (averaged, normalized) (arbitrary units (background-subtracted, floor 0; scale differs between SH3 domains)); higher = stronger binding of the SH3 domain to the peptide
AgAbp1 = target: AgAbp1
Method in brief: (§1)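 The binding signal is the normalized, background-subtracted spot intensity averaged over replicates; its arbitrary units differ between domains. It was obtained by incubating 10 μg/ml GST-fused SH3 domains from four yeast species overnight at 4°C in TBS-based blocking buffer on cellulose membranes with synthetic 15-mer peptides, cysteines replaced by serines, then detecting with anti-GST antibody, HRP anti-mouse secondary and luminol.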

AgBbc1 = target: AgBbc1
Method in brief: as §1

AgBem1-D1 = target: AgBem1-D1
Method in brief: as §1

AgBzz1-D1 = target: AgBzz1-D1
Method in brief: as §1

AgBzz1-D2 = target: AgBzz1-D2
Method in brief: as §1

AgCyk3 = target: AgCyk3
Method in brief: as §1

AgFus1 = target: AgFus1
Method in brief: as §1

AgHof1 = target: AgHof1
Method in brief: as §1

AgHse1 = target: AgHse1
Method in brief: as §1

AgLsb1 = target: AgLsb1
Method in brief: as §1

AgLsb4 = target: AgLsb4
Method in brief: as §1

AgMyo5 = target: AgMyo5
Method in brief: as §1

AgNbp2 = target: AgNbp2
Method in brief: as §1

AgRvs167 = target: AgRvs167
Method in brief: as §1

AgSho1 = target: AgSho1
Method in brief: as §1

AgSla1-D1-D2 = target: AgSla1-D1-D2
Method in brief: as §1

AgSla1-D3 = target: AgSla1-D3
Method in brief: as §1

CaAbp1-D1 = target: CaAbp1-D1
Method in brief: as §1

CaAbp1-D2 = target: CaAbp1-D2
Method in brief: as §1

CaBbc1 = target: CaBbc1
Method in brief: as §1

CaBem1-D1 = target: CaBem1-D1
Method in brief: as §1

CaBzz1-D1 = target: CaBzz1-D1
Method in brief: as §1

CaBzz1-D2 = target: CaBzz1-D2
Method in brief: as §1

CaCyk3 = target: CaCyk3
Method in brief: as §1

CaFus1 = target: CaFus1
Method in brief: as §1

CaHof1 = target: CaHof1
Method in brief: as §1

CaHse1 = target: CaHse1
Method in brief: as §1

CaLsb1 = target: CaLsb1
Method in brief: as §1

CaLsb4 = target: CaLsb4
Method in brief: as §1

CaMyo5 = target: CaMyo5
Method in brief: as §1

CaNbp2 = target: CaNbp2
Method in brief: as §1

CaRvs167 = target: CaRvs167
Method in brief: as §1

CaRvs167-3 = target: CaRvs167-3
Method in brief: as §1

CaSho1 = target: CaSho1
Method in brief: as §1

CaSla1-D1-D2 = target: CaSla1-D1-D2
Method in brief: as §1

CaSla1-D3 = target: CaSla1-D3
Method in brief: as §1

ScAbp1 = target: ScAbp1
Method in brief: as §1

## VFQFQMPTTPISTKM
AgAbp1
  SPOT peptide array binding signal intensity: ≤ 0
AgBbc1
  SPOT peptide array binding signal intensity: 10
AgBem1-D1
  SPOT peptide array binding signal intensity: 132
AgBzz1-D1
  SPOT peptide array binding signal intensity: 22.5
AgBzz1-D2
  SPOT peptide array binding signal intensity: 9
AgCyk3
  SPOT peptide array binding signal intensity: 1
AgFus1
  SPOT peptide array binding signal intensity: 346
AgHof1
  SPOT peptide array binding signal intensity: 5
AgHse1
  SPOT peptide array binding signal intensity: 428
AgLsb1
  SPOT peptide array binding signal intensity: 2
AgLsb4
  SPOT peptide array binding signal intensity: ≤ 0
AgMyo5
  SPOT peptide array binding signal intensity: 14.8
AgNbp2
  SPOT peptide array binding signal intensity: 344
AgRvs167
  SPOT peptide array binding signal intensity: 1.33
AgSho1
  SPOT peptide array binding signal intensity: 251
AgSla1-D1-D2
  SPOT peptide array binding signal intensity: 1.5
AgSla1-D3
  SPOT peptide array binding signal intensity: 3
CaAbp1-D1
  SPOT peptide array binding signal intensity: 59
CaAbp1-D2
  SPOT peptide array binding signal intensity: 116
CaBbc1
  SPOT peptide array binding signal intensity: 34
CaBem1-D1
  SPOT peptide array binding signal intensity: 111
CaBzz1-D1
  SPOT peptide array binding signal intensity: 152
CaBzz1-D2
  SPOT peptide array binding signal intensity: 101
CaCyk3
  SPOT peptide array binding signal intensity: 13
CaFus1
  SPOT peptide array binding signal intensity: 820
CaHof1
  SPOT peptide array binding signal intensity: 0.5
CaHse1
  SPOT peptide array binding signal intensity: 303
CaLsb1
  SPOT peptide array binding signal intensity: 2.5
CaLsb4
  SPOT peptide array binding signal intensity: 407
CaMyo5
  SPOT peptide array binding signal intensity: 92.8
CaNbp2
  SPOT peptide array binding signal intensity: 985
CaRvs167
  SPOT peptide array binding signal intensity: 32.7
CaRvs167-3
  SPOT peptide array binding signal intensity: 4.5
CaSho1
  SPOT peptide array binding signal intensity: 922
CaSla1-D1-D2
  SPOT peptide array binding signal intensity: 404
CaSla1-D3
  SPOT peptide array binding signal intensity: 454
ScAbp1
  SPOT peptide array binding signal intensity: 4
